USP30 inh – inhibitors of human USP30 deubiquitinase. purified USP30, Ub-rhodamine cleavage fluorescence. 5.3% of 47,000 active. Ubiquitin carboxyl-terminal hydrolase 30 (Homo sapiens), Q70CQ3. inhibition, % at 25 µM
USP17 block – inhibitors of human USP17 deubiquitinase; Ubiquitin carboxyl-terminal hydrolase 17-like protein 5 (Homo sapiens), A8MUK1; purified USP17, Ub-rhodamine cleavage fluorescence, 3 h; inhibition, % at 50 µM; 6.5% of 47,000 active; AID 1645855, 2021
Target sequence (A8MUK1 whole entry, looked up): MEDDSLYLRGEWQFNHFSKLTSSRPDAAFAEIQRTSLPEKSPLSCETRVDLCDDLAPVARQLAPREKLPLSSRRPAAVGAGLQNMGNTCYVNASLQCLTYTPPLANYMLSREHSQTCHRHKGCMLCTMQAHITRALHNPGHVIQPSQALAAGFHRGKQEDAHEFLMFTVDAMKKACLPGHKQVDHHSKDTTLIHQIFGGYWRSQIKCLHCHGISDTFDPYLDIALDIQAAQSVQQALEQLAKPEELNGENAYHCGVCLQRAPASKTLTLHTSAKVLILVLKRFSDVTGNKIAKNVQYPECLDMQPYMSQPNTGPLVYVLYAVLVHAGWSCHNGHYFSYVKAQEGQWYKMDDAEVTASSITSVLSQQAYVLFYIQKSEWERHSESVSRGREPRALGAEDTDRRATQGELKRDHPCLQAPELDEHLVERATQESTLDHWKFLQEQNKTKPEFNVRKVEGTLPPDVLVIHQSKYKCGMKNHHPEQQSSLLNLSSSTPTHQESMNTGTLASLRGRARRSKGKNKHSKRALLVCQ
The depositor's hits bear a star; · = no result given. Shown are actives, neighbours in structure and some others; about 9.6% of the full set was active somewhere. Cut-off read from the data, not from the text of the source: active = inhibition above about 30%; inactive = the rest.

SMILES	USP30 inh	USP17 block
O=C(COC(=O)c1ccccc1Nc1ccccc1)Nc1ccc2ccccc2c1	-7.0	-0.4
COc1cccc(C(=O)NCc2cc(-c3ccc(F)cc3F)on2)c1OC	39.7*	0.1
COc1ccc(-c2cc(=O)c3cc(OC(=O)C4CCCCC4)ccc3o2)cc1	1.4	-37.5
CCCCNC(=O)c1cc2cn(C3CC3)cc2s1	-127.8	40.5*
Cc1cccc(NC(=O)Cn2c(C)cc(=O)n3nc(-c4cccs4)nc23)c1	10.0	47.5*
CC1(C)O[C@@H](C2CCN(Cc3ccccn3)CC2)C2CC1C[C@H](O)[C@@]2(C)O (stereo partly drawn)	-85.9	-21.6
O=C(NCc1ccccc1)[C@H]1C[C@@H]2CN(c3ncc(F)cn3)C[C@H]1O2	-0.6	-12.8
O=C(Nc1cccc2cnccc12)N1CCCCCC1	4.5	33.6*
Cc1sc(NC2CCCC2)nc1-c1ccc2c(c1)CCN2C(=O)CC(C)(C)C	-107.6	-37.9
COc1ccc2nc(SCc3ccc(C(=O)O)cc3)[nH]c2c1	9.4	1.5
Cc1ccc(C)c2[nH]c(=O)c(CN(CC3CCCO3)S(=O)(=O)c3ccccc3Cl)cc12 (stereo not drawn)	33.0*	14.1
CSc1cccc(NC(=O)COc2cccc3ccccc23)c1	78.0*	40.8*
COc1ccc(C(C(=O)NC2CCCC2)N(Cc2ccccc2Cl)C(=O)c2ccco2)cc1 (stereo not drawn)	35.2*	11.0
Cc1ccc(CN(C)Cc2nc(N)nc(Nc3ccccc3C)n2)cc1	15.3	-4.4
Cc1ccc2nc(NC(=O)C3CCCN3S(=O)(=O)c3ccc4c(c3)OCCO4)sc2c1 (stereo not drawn)	0.0	6.8
O=C(O)c1ccccc1C(=O)Nc1ccc(SC(C(=O)Nc2ccccc2)c2ccccc2)cc1 (stereo not drawn)	13.4	63.1*
COC(=O)c1ccn(-c2nc(-c3cccc(OC)c3)cc(C(F)(F)F)n2)n1	9.0	2.0
Cc1ccccc1OC(C)C(=O)NC1CCN(Cc2ccccc2)CC1 (stereo not drawn)	0.1	-1.6
O=C(c1ccc(Cl)cc1)N1CCCn2nnc(Cn3cccn3)c2C1	23.1	5.0
CNc1nc(NCC(C)C)nc(-n2cnc(SCCOc3ccccc3)n2)n1	20.2	9.5
CC(C)CCNC(=O)C1(C)Cn2c(cc3ccccc32)C(=O)N1Cc1cccnc1 (stereo not drawn)	5.9	2.0
O=C(/C=C/c1ccccc1)N1CC[C@@]2(O)CCCC[C@H]2C1	17.5	1.2
Cc1nn(C)c(C)c1CCC(=O)N1CCC(c2onc3c2CC(C)CC3)CC1 (stereo not drawn)	17.8	13.6
COc1cccc(CN2CCn3nc(-c4ccccc4OC)cc3C2)c1	-0.9	14.4
O=C(Nc1ccccc1)N1CCCn2c(nc3ccccc32)C1	24.6	2.6
SMILES	USP30 inh	USP17 block
COc1ccc(N2CCn3c(SCC(=O)Nc4cccc(F)c4)nnc32)cc1	34.3*	36.7*
COc1ccc(-c2nnc(SCC(=O)Nc3ccc4[nH]c(=O)[nH]c4c3)n2C)cc1	5.0	12.8
Cc1cc(C)c(NC(=O)c2cnn3c(C)cc(C)nc23)c(C)c1	0.0	0.6
CCc1cc(=O)oc2cc(OCC(=O)NC(c3ccccc3)c3ccccc3)ccc12	44.3*	3.8
COc1ccc(-n2ccc(=O)c(-c3nc(-c4ccc(F)cc4)no3)n2)cc1	35.3*	30.9*
Cc1ccccc1CNC(=O)CN1C(=O)C2CCCN2C(=O)c2cccc(C)c21 (stereo not drawn)	36.8*	11.5
CS(=O)(=O)N(CC(=O)N1CC(=O)Nc2ccccc21)c1ccccc1	-7.3	-3.9
Cc1ccc(-c2nc3nc(C)c(Cc4ccccc4)c(=O)n3[nH]2)cc1	14.8	28.4
CCc1ccc(-n2c(=O)c3ccccc3n(CC(=O)N3CCCC3)c2=O)cc1	6.3	7.6
Cc1ccc(Cn2cc(-c3noc(-c4ccco4)n3)nn2)cc1	-9.0	-1.4
O=C(NCc1nnc(SCC(=O)N2CCN(c3ccccc3)CC2)o1)c1ccccc1F	-18.4	2.1
O=C(CSc1nnc2n1CCCCC2)Nc1ccc2[nH]c(=O)[nH]c2c1	28.1	68.1*
COc1ccc(OC)c(CNc2nc(N3CCCC3)nc3c2cnn3C)c1	-25.1	8.1
Cc1ccc(OCc2nc3ccccc3n2CC(=O)Nc2ccc(C(F)(F)F)cc2)cc1	38.2*	18.3
CN(Cc1ccccc1)C(=O)c1nnn(-c2ccccc2)n1	6.0	-2.3
O=C(C1CCCN1c1nnc(N2CCCC2=O)s1)N1CCN(c2ccc(F)cc2)CC1 (stereo not drawn)	-10.8	-14.8
Cc1nc(C2CCCN2CCn2cc(Br)cn2)no1 (stereo not drawn)	-31.2	-11.6
Cc1ccccc1OCc1nc2c3cnn(C)c3ncn2n1	35.1*	17.4
c1ccc(CC2CCN(Cc3cccc4ccccc34)CC2)cc1	6.6	6.0
Cc1c(-c2ccccc2)oc2c(C(=O)OCC(=O)Nc3ccccc3F)cccc2c1=O	4.4	67.4*
COc1ccc(-n2c(SCC(=O)N3CCCC3)nc3n[nH]c(C)c3c2=N)cc1	-10.9	17.0
O=C(Cc1ccccc1)N1CCN(c2nc3c(F)cc(F)cc3s2)CC1	8.3	-12.2
N[C@H](CCCC(=O)O)C(=O)O	9.8	-0.4
CCc1ccc(NC(=O)CSc2ccc(-c3ccncc3)nn2)cc1	-4.9	4.5
O=S1(=O)NC2(CCN(Cc3ccncc3)CC2)Nc2ccccc21	11.3	0.8
SMILES	USP30 inh	USP17 block
O=C(NCCc1ccc(F)cc1)c1cc2c([nH]c1=O)CCCC2	-0.8	41.8*
COc1ccccc1C(=O)N1CCN(C(=O)c2cc3ccccc3[nH]2)CC1	4.1	-8.0
Cc1sc2ncn3c(=O)n(CC(=O)Nc4ccc(F)cc4)nc3c2c1C	13.8	1.7
O=C(Nc1ccccc1)N1CCC(CCOc2ccccc2)CC1	12.6	7.4
O=C(Nc1ccnn1Cc1ccccn1)c1cccnc1Sc1ccccc1Cl	-84.4	-37.8
COCCN1Cc2cccc(C(=O)Nc3ccc4c(C)cc(=O)oc4c3)c2C1=O	9.2	-4.1
Cc1ccccc1C(=O)c1ccc(C(=O)NC2CCCCCC2)[nH]1	52.2*	13.6
Cc1cc(C)nc(N=C(NC(=O)C(C)(C)C)Nc2cccc(C(F)(F)F)c2)n1	5.6	11.1
Cn1c(=O)c2c(nc3n(CCCCO)c(-c4ccccc4)cn23)n(C)c1=O	16.6	0.5
Cc1nc2c(c3c1[nH]c1ccccc13)C(=O)CC(C)(C)C2	-128.0	-57.2
Cc1ccc(C)c(S(=O)(=O)N2CCN(c3ccc(CN4CCC(CO)CC4)cn3)CC2)c1	5.2	-10.8
CCN1CCN(CCNC(=O)c2cc3cn(C4CC4)cc3s2)CC1	-143.9	1.8
CCc1ccc(NC(=O)CSc2ncc(S(=O)(=O)c3ccccc3)c(=O)[nH]2)cc1	38.4*	26.5
Cc1cc2c(cc1S(=O)(=O)N1CCCC(C)C1)OCC(=O)N2 (stereo not drawn)	·	40.7*
N#Cc1cccc(S(=O)(=O)c2c[nH]c3cc(Cl)ccc3c2=O)c1	-13.0	46.1*

Screening data as filed in PubChem BioAssay.
